# In the supplement of paper PMC9694430:
# “And” between values parts separate entries of the source, which are not always exact repeats. Identical values can stand only once. Counter-ions that a name gives are not always drawn.
# System: LOC_OS02G14120-cb001
# Assay: thermal shift delta Tm vs DMSO control; higher = stronger stabilization (binding)
# Conditions: 12.5 µM; protein concentration 2 µM
# In short: (§1)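 Rice kinase domain constructs, made in E. coli and purified, were placed in 96-well plates at 2 μM in 19.5 μl of 100 mM potassium phosphate pH 7.5, 150 mM NaCl, 10% glycerol and 5 × SYPRO Orange, with compound in DMSO. A temperature ramp from 25°C to 95°C at 0.05°C/s was used for differential scanning fluorimetry. The melting temperature shift is a triplicate mean compared with DMSO-only protein, derived from Boltzmann fits.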
# 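Note: purified Escherichia coli-expressed rice kinase domain construct.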
row,Structure (SMILES),thermal shift delta Tm
1,C[C@H](CN(C)C)Oc1nc(Nc2cc3cccc(Cl)c3cn2)cnc1C#N,2.95 °C
2,CN1c2ccccc2C(=O)Nc2cnc(Nc3ccc(N4CCC(O)CC4)cc3)nc21,11.1 °C
3,CCNc1nc(Nc2cc(F)c(C(=O)N3CCOCC3)cc2OC)ncc1C(F)(F)F,0.5 °C
4,COc1cc2ncnc(Nc3ccc(Oc4ccccc4)cc3C)c2cc1OC,3.14 °C
5,O=C1NC(=O)/C(=C/c2cccc(C(F)(F)F)c2)S1,-0.36 °C
6,COc1ccc(C(=O)Nc2sc3c(c2C(N)=O)CCCC3)cc1OC,2.58 °C
7,C#Cc1cccc(Nc2ncnc3cc(OCCOC)c(OCCO)cc23)c1,4.33 °C
8,FC(F)(F)c1ccc(/C=C/c2nc(COc3ccc(CCCCn4ccnn4)cc3)co2)cc1 [Mubritinib (TAK 165)],0.38 °C
9,CNC(=O)Nc1ccc(-c2nc(N3CC4CCC(C3)O4)c3cnn(C4CCC5(CC4)OCCO5)c3n2)cc1,1.03 °C
10,CC(C)(C)NS(=O)(=O)c1cncc(-c2cc(F)c3nc(N)nn3c2)c1,-0.33 °C
11,C[C@@H]1CN(CC(=O)Nc2ccc3c(c2)Cc2cccc(-c4cc(=O)cc(N5CCOCC5)o4)c2S3)C[C@H](C)O1,0.18 °C
12,COCCOc1ccc2c(c1)ncn2-c1ccc2cccc(N3CCC(N)CC3)c2n1,11 °C
13,Cc1ccc(NC(=O)c2ccc(CN3CCN(C)CC3)cc2)cc1Nc1nc(-c2cccnc2)cs1 [Masitinib (AB1010)],0.12 °C
14,Cn1cc(-c2cnn3c(N)c(Br)c([C@@H]4CCCNC4)nc23)cn1,3.6 °C
15,COc1ccc(-c2cc3c(C)nc(N)nc3n([C@H]3CC[C@H](OCCO)CC3)c2=O)cn1,1.12 °C
16,Cc1ccc(S(=O)(=O)/C=C/C#N)cc1,-1.26 °C
17,"CCCS(=O)(=O)Nc1ccc(F)c(C(=O)c2c[nH]c3ncc(-c4ccc(Cl)cc4)cc23)c1F [Vemurafenib (PLX4032, RG7204)]",4.6 °C
18,C[C@@H](N)c1ccc(C(=O)Nc2ccnc3[nH]ccc23)cc1,4 °C
19,O=C(NC1CCNCC1)c1n[nH]cc1NC(=O)c1c(Cl)cccc1Cl,-0.32 °C and 0.19 °C

row,Structure (SMILES),thermal shift delta Tm
1,NCC(=O)Nc1ccc(-n2nc(C(F)(F)F)cc2-c2ccc3c(ccc4ccccc43)c2)cc1,1.29 °C
2,CCn1c(-c2nonc2N)nc2cnc(Oc3cccc(NC(=O)c4ccc(OCCN5CCOCC5)cc4)c3)cc21,-0.13 °C
3,COc1cc2c3cc1Oc1c(OC)c(OC)cc4c1[C@@H](Cc1ccc(O)c(c1)Oc1ccc(cc1)C[C@@H]3N(C)CC2)N(C)CC4 [Berbamine (dihydrochloride)],0.03 °C
4,COc1cc2ncc(-c3ccccc3)nc2cc1OC [Tyrphostin AG 1296],2.29 °C
5,C[C@H]1CNCCCN1S(=O)(=O)c1cccc2cncc(F)c12 [Ripasudil (K-115) hydrochloride dihydrate],1.57 °C
6,N#Cc1c(NC(=O)c2cccc3ccccc23)sc2c1CCCC2 [JNK Inhibitor IX],-0.31 °C
7,CC(C)N(CCC(=O)c1ccc2ccccc2c1)Cc1ccccc1,-2 °C
8,COC(=O)c1ccc2c(c1)NC(=O)/C2=C(\Nc1ccc(N(C)C(=O)CN2CCN(C)CC2)cc1)c1ccccc1 [Nintedanib (BIBF 1120)],0.3 °C
9,Nc1ccc(-c2ccc3ncc4ccc(=O)n(-c5cccc(C(F)(F)F)c5)c4c3c2)cn1 [Torin 2],1.62 °C
10,COc1ccc2c(Oc3ccc(NC(=O)c4c(C)n(CC(C)(C)O)n(-c5ccccc5)c4=O)nc3)ccnc2c1,5.4 °C
11,COc1ncc(-c2ccc3nccc(-c4ccnnc4)c3c2)cc1NS(=O)(=O)c1ccc(F)cc1F,0.78 °C
12,Cc1c[nH]c(/C=C2\C(=O)Nc3ccccc32)c1CCC(=O)O,1.56 °C
13,Cc1cc(Nc2cc(Cl)nc(Oc3ccc([N+](=O)[O-])cc3)n2)n[nH]1 [Autophinib],0.42 °C
14,O=C(c1ccc(/C=C/c2n[nH]c3ccccc23)cc1)N1CCNCC1,7.17 °C
15,COc1ccc(CNC(=O)Nc2ncc([N+](=O)[O-])s2)cc1,-0.24 °C
16,Cc1cc2c(F)c(Oc3ncnn4cc(OC[C@@H](C)O)c(C)c34)ccc2[nH]1,1.77 °C
17,C=CC(=O)Nc1cccc(Oc2nc(Nc3ccc(N4CCN(C)CC4)cc3)nc3ccsc23)c1,3.63 °C
18,O=c1cc(N2CCOCC2)oc2c(-c3ccc4c(c3)OCCO4)csc12,1.45 °C
19,c1nc2c(NC3CCCCC3)nc(Nc3ccc(N4CCOCC4)cc3)nc2[nH]1 [Reversine],7.96 °C

# System: LOC_OS02G17970-cb001
# Assay: as above
# Conditions: 12.5 µM; protein concentration 2 µM
# In short: as §1
row,Structure (SMILES),thermal shift delta Tm
1,C[C@H](CN(C)C)Oc1nc(Nc2cc3cccc(Cl)c3cn2)cnc1C#N,2.26 °C
2,CN1c2ccccc2C(=O)Nc2cnc(Nc3ccc(N4CCC(O)CC4)cc3)nc21,0.53 °C
3,CCNc1nc(Nc2cc(F)c(C(=O)N3CCOCC3)cc2OC)ncc1C(F)(F)F,0.54 °C
4,COc1cc2ncnc(Nc3ccc(Oc4ccccc4)cc3C)c2cc1OC,0.03 °C
5,O=C1NC(=O)/C(=C/c2cccc(C(F)(F)F)c2)S1,0.43 °C
6,COc1ccc(C(=O)Nc2sc3c(c2C(N)=O)CCCC3)cc1OC,0.27 °C
7,C#Cc1cccc(Nc2ncnc3cc(OCCOC)c(OCCO)cc23)c1,-0.01 °C
8,FC(F)(F)c1ccc(/C=C/c2nc(COc3ccc(CCCCn4ccnn4)cc3)co2)cc1 [Mubritinib (TAK 165)],0.37 °C
9,CNC(=O)Nc1ccc(-c2nc(N3CC4CCC(C3)O4)c3cnn(C4CCC5(CC4)OCCO5)c3n2)cc1,0.84 °C
10,CC(C)(C)NS(=O)(=O)c1cncc(-c2cc(F)c3nc(N)nn3c2)c1,2.29 °C
11,C[C@@H]1CN(CC(=O)Nc2ccc3c(c2)Cc2cccc(-c4cc(=O)cc(N5CCOCC5)o4)c2S3)C[C@H](C)O1,0.49 °C
12,COCCOc1ccc2c(c1)ncn2-c1ccc2cccc(N3CCC(N)CC3)c2n1,0.26 °C
13,Cc1ccc(NC(=O)c2ccc(CN3CCN(C)CC3)cc2)cc1Nc1nc(-c2cccnc2)cs1 [Masitinib (AB1010)],0.55 °C
14,Cn1cc(-c2cnn3c(N)c(Br)c([C@@H]4CCCNC4)nc23)cn1,-0.03 °C
15,COc1ccc(-c2cc3c(C)nc(N)nc3n([C@H]3CC[C@H](OCCO)CC3)c2=O)cn1,0.63 °C
16,Cc1ccc(S(=O)(=O)/C=C/C#N)cc1,0.99 °C
17,"CCCS(=O)(=O)Nc1ccc(F)c(C(=O)c2c[nH]c3ncc(-c4ccc(Cl)cc4)cc23)c1F [Vemurafenib (PLX4032, RG7204)]",1.48 °C
18,C[C@@H](N)c1ccc(C(=O)Nc2ccnc3[nH]ccc23)cc1,1.28 °C
19,O=C(NC1CCNCC1)c1n[nH]cc1NC(=O)c1c(Cl)cccc1Cl,0.23 °C and 1.28 °C

row,Structure (SMILES),thermal shift delta Tm
1,NCC(=O)Nc1ccc(-n2nc(C(F)(F)F)cc2-c2ccc3c(ccc4ccccc43)c2)cc1,-0.34 °C
2,CCn1c(-c2nonc2N)nc2cnc(Oc3cccc(NC(=O)c4ccc(OCCN5CCOCC5)cc4)c3)cc21,1.79 °C
3,COc1cc2c3cc1Oc1c(OC)c(OC)cc4c1[C@@H](Cc1ccc(O)c(c1)Oc1ccc(cc1)C[C@@H]3N(C)CC2)N(C)CC4 [Berbamine (dihydrochloride)],-0.21 °C
4,COc1cc2ncc(-c3ccccc3)nc2cc1OC [Tyrphostin AG 1296],0.27 °C
5,C[C@H]1CNCCCN1S(=O)(=O)c1cccc2cncc(F)c12 [Ripasudil (K-115) hydrochloride dihydrate],1.75 °C
6,N#Cc1c(NC(=O)c2cccc3ccccc23)sc2c1CCCC2 [JNK Inhibitor IX],0.76 °C
7,CC(C)N(CCC(=O)c1ccc2ccccc2c1)Cc1ccccc1,5.17 °C
8,COC(=O)c1ccc2c(c1)NC(=O)/C2=C(\Nc1ccc(N(C)C(=O)CN2CCN(C)CC2)cc1)c1ccccc1 [Nintedanib (BIBF 1120)],-0.36 °C
9,Nc1ccc(-c2ccc3ncc4ccc(=O)n(-c5cccc(C(F)(F)F)c5)c4c3c2)cn1 [Torin 2],1.12 °C
10,COc1ccc2c(Oc3ccc(NC(=O)c4c(C)n(CC(C)(C)O)n(-c5ccccc5)c4=O)nc3)ccnc2c1,0.76 °C
11,COc1ncc(-c2ccc3nccc(-c4ccnnc4)c3c2)cc1NS(=O)(=O)c1ccc(F)cc1F,1.75 °C
12,Cc1c[nH]c(/C=C2\C(=O)Nc3ccccc32)c1CCC(=O)O,0.22 °C
13,Cc1cc(Nc2cc(Cl)nc(Oc3ccc([N+](=O)[O-])cc3)n2)n[nH]1 [Autophinib],0.46 °C
14,O=C(c1ccc(/C=C/c2n[nH]c3ccccc23)cc1)N1CCNCC1,0.42 °C
15,COc1ccc(CNC(=O)Nc2ncc([N+](=O)[O-])s2)cc1,1.43 °C
16,Cc1cc2c(F)c(Oc3ncnn4cc(OC[C@@H](C)O)c(C)c34)ccc2[nH]1,0.7 °C
17,C=CC(=O)Nc1cccc(Oc2nc(Nc3ccc(N4CCN(C)CC4)cc3)nc3ccsc23)c1,2.18 °C
18,O=c1cc(N2CCOCC2)oc2c(-c3ccc4c(c3)OCCO4)csc12,-0.32 °C
19,c1nc2c(NC3CCCCC3)nc(Nc3ccc(N4CCOCC4)cc3)nc2[nH]1 [Reversine],0.48 °C
